According to PubChem BioAssay (NCI):
About 83,000 compounds went through this panel and 20% of them were active in at least one assay; those are over-represented in the sample as a whole.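 Plates (96-well) were seeded with cells, treated with compound at one concentration, and incubated for 48 hours before percent growth was determined.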 Unmarked numbers belong to inactive results. The source made the active and inactive calls.

system: SK-OV-3 ovarian; test: NCI-60 one-dose screen, 48 h (100 = growth as untreated, 0 = no growth, -100 = all killed); conditions: 10 µM
Procedure: Growth inhibition of the SK-OV-3 human tumor cell line is measured as a screen for anti-cancer activity. Cells are grown in 96 well plates and exposed to the test compound for 48 hours. Compounds are tested at a single concentration, which is 10^-5 M for most compounds. The reported endpoint is percent growth (GI% or GIPRCNT), where numbers from 0 - 100% represent growth inhibition, and numbers from -100% - 0 represent cell death. For example, a value of 40 represents 60% growth inhibition. A value of 0 means no net growth occurred over the course of the experiment. A value of -40 indicates 40% of cells at the beginning of the experiment died by the end of the experiment. A value of -100 means all cells are dead at the end of the experiment.
NCI-60 Human Tumor Cell Lines Screen was performed using the standard one-dose NCI protocol, which is described in more detail at https://dtp.cancer.gov/discovery_development/nci-60/default.htm.
Compounds with GIPRCNT values below 10 were considered active. Activity score was based on GIPRCNT using the following formula: […]
Score is 0 for GIPRCNT values of 100 or above, 50 for GIPRCNT values of 0, and 100 for GIPRCNT values of -100.

Question: With O=C(Nc1cccc(C(F)(F)F)c1)c1cncc(C#Cc2cnc3cccnn23)c1 as the molecule, how does the growth read?
Answer: The growth was 83.6%.

Question: For CC(=O)c1cc(C(=O)N2c3ccccc3Sc3ccccc32)n2ccc(C)cc12, which growth is on record?
Answer: Its growth is 99.8%.

Question: How did the growth turn out when CC1(c2ccccc2)NC(=O)N(CC(=O)Nc2ccc(C(=O)/C=C/C=C/c3ccccc3)cc2)C1=O (stereo not given) was run?
Answer: The growth was 120%.

Question: Which growth does the source give for CN1C(=O)/C(=C/c2nccs2)SC1=S here?
Answer: Its growth is 105%.

Question: CN1C(=O)N(C)C2SC(N/N=C/c3cccs3)=NC21 (stereo not given) was tested. Which growth did it give?
Answer: Its growth is 40.7%.

Question: For CCCn1c(O)c(N=Nc2nc(-c3cc4ccccc4oc3=O)cs2)c2cc(Br)ccc21, which growth is on record?
Answer: The growth was 110%.

Question: Which growth does the source give for CCOC(=O)CNC(=O)CN(Cc1ccccc1)C(=O)[C@@]1(C)CCC[C@]2(C)[C@H]3C[C@H]4C(C(C)C)=C[C@]3(CC[C@H]21)[C@@H]1C(=O)OC(=O)[C@@H]14 here?
Answer: The growth was 89.4%.

Question: With COc1ccc2[nH]c(O)c(N=NC(=O)COc3ccc(NC(=O)Nc4ccc(Cl)cc4)cc3)c2c1 as the molecule, how does the growth read?
Answer: The growth was 49.6%.

Question: Which growth does the source give for CCCCCc1ccc(S(=O)(=O)Nc2cc(-c3csc(N(C)C(C)=O)n3)ccc2N2CCN(C)CC2)cc1 here?
Answer: The growth was 21.4%.

Question: CCCn1c(=O)c2[nH]c(-c3ccc(OCc4nc5ccccc5[nH]4)cc3)nc2n(CCC)c1=O was tested. Which growth did it give?
Answer: Its growth is 40.3%.

Question: With COc1ccc(NC(=O)CSc2nnc(-c3ccc4nc(-c5ccc(Cl)cc5)[nH]c4c3)o2)cc1 as the molecule, how does the growth read?
Answer: The growth was 101%.

Question: How did the growth turn out when CN(CCF)c1ccc(/C=C/C(=O)c2ccc(N)cc2O)cc1 was run?
Answer: The growth was 105%.

Question: For CCN1CCN(c2ccc(NC(=O)Nc3ccc(-c4cc(C(=O)NC(C)C)c5ncccc5n4)cc3)cc2C(F)(F)F)CC1, which growth is on record?
Answer: The growth was -91% (active).

Question: How did the growth turn out when NC(=Nc1ccc(OCCCCCCCCn2ccnn2)cc1)c1ccccc1 was run?
Answer: Its growth is 21.2%.

Question: Which growth does the source give for COc1ccc(/C=C/C(=O)c2ccc(S(=O)(=O)NCCNc3nc(Nc4ccc(F)cc4)nc(N(C)C)n3)cc2)cc1 here?
Answer: Its growth is 76%.

Question: Which growth does the source give for COc1cc(/C=C/C(=O)c2ccc(F)cc2)ccc1Oc1nc(Nc2ccc(F)cc2)nc(N(C)C)n1 here?
Answer: The growth was 103%.

Question: Which growth does the source give for O=C1Nc2ccc(Cl)cc2/C1=C/c1cccc(OCc2ccccc2)c1 here?
Answer: The growth was 75.3%.

Question: With CO[C@@H]1CSSC1Cn1nc(-c2ccc(Oc3ccccc3)cc2)c2c(N)ncnc21 (stereo not given in full) as the molecule, how does the growth read?
Answer: Its growth is 1.98% (active).

Question: Which growth does the source give for O=C(Nc1ccccc1)Nc1nc2ccccc2s1 here?
Answer: Its growth is 78.4%.

Question: With Cc1cc(C)nc(NS(=O)(=O)c2ccc(N/C(N)=N/c3nccc(-c4cccs4)n3)cc2)n1 as the molecule, how does the growth read?
Answer: Its growth is 84.4%.

Question: CCOC(=O)C1=C(N)N(c2ccc(Cl)cc2)C2=C(C(=O)CC(C)(C)C2)C1c1ccc(N2CCOCC2)cc1 (stereo not given) was tested. Which growth did it give?
Answer: The growth was 109%.

Question: Which growth does the source give for O=C(Nc1ccc(F)c(Cl)c1)c1cc(-c2ccc(F)cc2F)ccc1O here?
Answer: The growth was -5.38% (active).

Question: For CN(C)c1nc(NCCNS(=O)(=O)c2ccc(C(=O)/C=C/c3ccccc3)cc2)nc(Nc2ccc(F)cc2)n1, which growth is on record?
Answer: Its growth is 97.8%.

Question: Which growth does the source give for O=C(Cn1nc(-c2ccccc2)ccc1=O)NN1C(=O)c2ccccc2C1=O here?
Answer: Its growth is 117%.

Question: For O=C(N/N=C/c1ccc(-c2cccc([N+](=O)[O-])c2)o1)c1[nH]c2ccc(Br)cc2c1-c1ccccc1, which growth is on record?
Answer: The growth was 32.2%.

Question: How did the growth turn out when Cc1ccc(F)cc1N/C=c1\s/c(=C(\C#N)C(=O)Nc2ccccc2)n(-c2ccccc2)c1=O was run?
Answer: Its growth is 78.1%.

Question: Which growth does the source give for CN1C(=O)N(C)C2SC(N/N=C/c3ccc(F)cc3)=NC21 (stereo not given) here?
Answer: Its growth is 61.8%.

Question: With CCCn1c(=O)c2[nH]c(-c3ccc(OCc4nc5ccc(C)cc5[nH]4)cc3)nc2n(CCC)c1=O as the molecule, how does the growth read?
Answer: The growth was 4.62% (active).

Question: How did the growth turn out when COc1cc2c(cc1OC)/C(=C\c1sc(Nc3ccc(O)cc3)nc1O)C(C(=O)O)=N2 was run?
Answer: The growth was 47.3%.

Question: How did the growth turn out when CN1C(=O)/C(=C/c2ccc3ncsc3c2)NC1=NC12CC3CC(CC(O)(C3)C1)C2 was run?
Answer: Its growth is 18.6%.

Question: Which growth does the source give for O=C(Cn1nc(-c2ccccc2)ccc1=O)NNC(=S)NC1CCCCC1 here?
Answer: The growth was 112%.

Question: CC1=C(C(=O)OC(C)C)C(c2ccc(O)cc2)NC(=S)N1 (stereo not given) was tested. Which growth did it give?
Answer: The growth was 107%.

Question: How did the growth turn out when CC1CC(c2ccc(N(C)C)cc2)=NN1c1nc(O)c(C2=c3cc(Br)ccc3=NC2=O)s1 (stereo not given) was run?
Answer: Its growth is 91.3%.

Question: How did the growth turn out when O=C1Nc2ccc(F)cc2/C1=C/c1cccc(OCc2ccccc2)c1 was run?
Answer: Its growth is 66.7%.

Question: For Clc1ccc(/C=N/Nc2ncnc3sc4c(c23)CCN(Cc2ccccc2)C4)cc1, which growth is on record?
Answer: The growth was 30.3%.

Question: For O/N=C(\CSc1nnc(-c2c[nH]c3ccccc23)n1-c1ccccc1)c1ccc(Cl)cc1, which growth is on record?
Answer: Its growth is -1.58% (active).

Question: COC[C@@H](CC(C)C)N=C1N/C(=C\c2ccc3ncsc3c2)C(=O)N1C was tested. Which growth did it give?
Answer: The growth was 0.794% (active).

Question: With O=C(c1ccc(Cl)cc1)C1[C@H](c2ccccc2Br)[C@@H](c2ccccc2)NC12C(=O)Nc1ccc(Cl)cc12 (stereo not given in full) as the molecule, how does the growth read?
Answer: The growth was 42.9%.

Question: For COc1ccc2[nH]cc(/C=N/Nc3cccc(Cl)n3)c2c1, which growth is on record?
Answer: The growth was 91.4%.

Question: Which growth does the source give for COc1ccc(CN2[C@@H](C(=O)NCc3ccc(C(=O)NO)cc3)Cc3c([nH]c4ccccc34)[C@@H]2C2CC2)cc1 here?
Answer: The growth was -24.8% (active).
